Measured values from PubChem BioAssay (NCI).
About 83,000 compounds went through this panel and 20% of them were active in at least one assay; those are over-represented in the sample as a whole.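 Cells were grown in 96-well plates and exposed to the test compound at a single concentration for 48 hours; results are reported as percent growth, with values below 10 considered active.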 Calls of active or inactive are those of the source.

Assays:
Test in all cases: NCI-60 one-dose screen, 48 h (100 = growth as untreated, 0 = no growth, -100 = all killed)
Details in all cases: 10 µM unless noted
SR leukemia = tested on: SR leukemia
RPMI-8226 leukemia = tested on: RPMI-8226 leukemia
OVCAR-8 ovarian = tested on: OVCAR-8 ovarian
OVCAR-5 ovarian = tested on: OVCAR-5 ovarian
OVCAR-4 ovarian = tested on: OVCAR-4 ovarian
SK-OV-3 ovarian = tested on: SK-OV-3 ovarian
IGROV1 ovarian = tested on: IGROV1 ovarian
OVCAR-3 ovarian = tested on: OVCAR-3 ovarian
HS 578T breast = tested on: HS 578T breast
NCI/ADR-RES ovarian = tested on: NCI/ADR-RES ovarian
T-47D breast = tested on: T-47D breast
BT-549 breast = tested on: BT-549 breast
MDA-MB-435 melanoma = tested on: MDA-MB-435 melanoma
SW-620 colon = tested on: SW-620 colon
MCF7 breast = tested on: MCF7 breast
HCC-2998 colon = tested on: HCC-2998 colon
KM12 colon = tested on: KM12 colon
HCT-116 colon = tested on: HCT-116 colon

Measured: growth

CN(C)CCCn1c2c(c3ccc(N4CCNCC4)cc3c1=O)C(=O)c1ccccc1-2
inactive: OVCAR-5 ovarian 16.5% | HS 578T breast 49.1% | T-47D breast 44% | BT-549 breast 54.2% | MDA-MB-435 melanoma 20%
active: SR leukemia -16.4% | RPMI-8226 leukemia -32.4% | OVCAR-8 ovarian -8.9% | OVCAR-4 ovarian -22.9% | SK-OV-3 ovarian 6.3% | IGROV1 ovarian 5.77% | OVCAR-3 ovarian -0.802% | NCI/ADR-RES ovarian -13.8% | SW-620 colon -21.6% | MCF7 breast -28.2% | HCC-2998 colon -68.9% | KM12 colon -32.1%

COc1cc(/C=C/C(=O)c2ccc(NC(=O)CSc3nnc(-c4cc(-c5ccccc5)nc5ccccc45)n3-c3ccccc3)cc2)cc(OC)c1OC
inactive: SR leukemia 58% | RPMI-8226 leukemia 72.3% | OVCAR-8 ovarian 86.9% | OVCAR-5 ovarian 93.6% | OVCAR-4 ovarian 103% | SK-OV-3 ovarian 101% | IGROV1 ovarian 110% | OVCAR-3 ovarian 98.5% | HS 578T breast 90.4% | NCI/ADR-RES ovarian 86.7% | T-47D breast 73% | BT-549 breast 90.7% | MDA-MB-435 melanoma 92.2% | SW-620 colon 90.5% | MCF7 breast 74.3% | HCC-2998 colon 88.3% | KM12 colon 63.5%

CCOC(=O)CCCn1c(-c2ccccc2)cc(-c2ccccc2)c(C#N)c1=O
inactive: SR leukemia 63.7% | RPMI-8226 leukemia 87.2% | OVCAR-8 ovarian 85.6% | OVCAR-5 ovarian 99.5% | OVCAR-4 ovarian 94.8% | SK-OV-3 ovarian 100% | IGROV1 ovarian 77.2% | OVCAR-3 ovarian 103% | HS 578T breast 67.8% | NCI/ADR-RES ovarian 72% | T-47D breast 93.6% | BT-549 breast 93.9% | MDA-MB-435 melanoma 50% | SW-620 colon 88.3% | MCF7 breast 89.6% | HCT-116 colon 75.5% | KM12 colon 83.4%

O=c1cc(N/N=C/c2ccc(F)cc2)c2cc(Cl)ccc2[nH]1
inactive: OVCAR-8 ovarian 93.6% | OVCAR-5 ovarian 88.4% | OVCAR-4 ovarian 92.9% | SK-OV-3 ovarian 84.9% | IGROV1 ovarian 107% | OVCAR-3 ovarian 100% | HS 578T breast 121% | NCI/ADR-RES ovarian 105% | T-47D breast 68.5% | BT-549 breast 93.6% | MDA-MB-435 melanoma 78.6% | SW-620 colon 101% | MCF7 breast 84.6% | HCC-2998 colon 85.1% | KM12 colon 108%
active: SR leukemia 4.1% | RPMI-8226 leukemia -43.8%

COc1ccc(C(c2cc(OC)c(OC)c(OC)c2)n2ccnc2)cc1O (stereo unspecified)
inactive: RPMI-8226 leukemia 18.9% | OVCAR-8 ovarian 10.3% | OVCAR-5 ovarian 71.1% | OVCAR-4 ovarian 73.6% | SK-OV-3 ovarian 21.8% | IGROV1 ovarian 36.4% | HS 578T breast 29.1% | NCI/ADR-RES ovarian 12.1% | T-47D breast 42.6% | SW-620 colon 28.6% | MCF7 breast 18.4% | HCC-2998 colon 25% | KM12 colon 17%
active: SR leukemia 8.48% | OVCAR-3 ovarian -9.52% | BT-549 breast -0.0718% | MDA-MB-435 melanoma -29.5%

O=C(CCl)n1nnnc1Cc1ccccc1
inactive: SR leukemia 93.5% | RPMI-8226 leukemia 96.3% | OVCAR-8 ovarian 91.1% | OVCAR-5 ovarian 95.9% | OVCAR-4 ovarian 105% | SK-OV-3 ovarian 93.6% | IGROV1 ovarian 107% | OVCAR-3 ovarian 112% | HS 578T breast 121% | NCI/ADR-RES ovarian 101% | T-47D breast 98.8% | BT-549 breast 93.7% | MDA-MB-435 melanoma 103% | SW-620 colon 101% | MCF7 breast 101% | HCC-2998 colon 94.6% | KM12 colon 116%

CCOC(=O)C1=C(C)NC(=O)NC1c1c(Cl)n(-c2ccccc2)c2ccccc12 (stereo unspecified)
inactive: SR leukemia 68.6% | RPMI-8226 leukemia 68.4% | OVCAR-8 ovarian 85.6% | OVCAR-5 ovarian 84.7% | OVCAR-4 ovarian 96% | SK-OV-3 ovarian 85.9% | IGROV1 ovarian 66.1% | OVCAR-3 ovarian 69.2% | HS 578T breast 76.1% | NCI/ADR-RES ovarian 85% | T-47D breast 90.4% | BT-549 breast 70.4% | MDA-MB-435 melanoma 54% | SW-620 colon 83.2% | MCF7 breast 87.9% | KM12 colon 92.3%

N#CC(Cc1cccc2ccccc12)c1cc2ccccc2[nH]1 (stereo unspecified)
inactive: SR leukemia 99.2% | RPMI-8226 leukemia 72.3% | OVCAR-8 ovarian 87.7% | OVCAR-5 ovarian 89% | OVCAR-4 ovarian 95.1% | SK-OV-3 ovarian 84.1% | IGROV1 ovarian 86.4% | OVCAR-3 ovarian 89.7% | HS 578T breast 89.7% | NCI/ADR-RES ovarian 87.2% | T-47D breast 83.8% | BT-549 breast 90.1% | MDA-MB-435 melanoma 102% | SW-620 colon 89.3% | MCF7 breast 82.5% | HCC-2998 colon 99.2% | KM12 colon 88%

N#C/C(=C\c1ccc(Br)cc1)n1nnc2c(F)cccc21
inactive: SR leukemia 23.1% | OVCAR-4 ovarian 14.1% | SK-OV-3 ovarian 40.7% | HS 578T breast 11% | T-47D breast 14.2% | BT-549 breast 12% | MCF7 breast 12.7%
active: RPMI-8226 leukemia -20.2% | OVCAR-8 ovarian 7.76% | OVCAR-5 ovarian 1.16% | IGROV1 ovarian -24.3% | OVCAR-3 ovarian -51.1% | NCI/ADR-RES ovarian 2.56% | MDA-MB-435 melanoma -26.8% | SW-620 colon -22.1% | HCC-2998 colon -38.4% | KM12 colon 4.37%

C=C1C(=O)O[C@H]2[C@H]1CC/C(COC(=O)NCc1ccc(Cn3c(=O)sn(CCCI)c3=O)cc1)=C\CC[C@@]1(C)O[C@@H]21
active: SR leukemia 8.4% | RPMI-8226 leukemia -6.45% | IGROV1 ovarian -0.0888% | OVCAR-3 ovarian -33.4% | T-47D breast 8.47% | SW-620 colon -42.9% | MCF7 breast 4.45%
inactive: OVCAR-8 ovarian 37.7% | OVCAR-5 ovarian 71.1% | OVCAR-4 ovarian 17.7% | SK-OV-3 ovarian 101% | HS 578T breast 78.4% | NCI/ADR-RES ovarian 102% | BT-549 breast 40.8% | MDA-MB-435 melanoma 17.5% | HCC-2998 colon 104% | KM12 colon 100%

O=C(CC1(O)C(=O)Nc2ccc(Br)cc21)c1ccc(Cl)cc1 (stereo unspecified)
inactive: SR leukemia 103% | RPMI-8226 leukemia 96.7% | OVCAR-8 ovarian 96.6% | OVCAR-5 ovarian 124% | OVCAR-4 ovarian 97% | SK-OV-3 ovarian 88.3% | IGROV1 ovarian 93.2% | OVCAR-3 ovarian 102% | HS 578T breast 91.7% | NCI/ADR-RES ovarian 104% | T-47D breast 84.4% | BT-549 breast 99.9% | MDA-MB-435 melanoma 109% | SW-620 colon 99% | MCF7 breast 98% | HCC-2998 colon 104% | KM12 colon 99.5%

Cn1ccnc1CN1CCSC(C(=O)Nc2ccccc2)C1 (stereo unspecified)
inactive: SR leukemia 96.8% | RPMI-8226 leukemia 88.5% | OVCAR-8 ovarian 95.5% | OVCAR-5 ovarian 83.1% | OVCAR-4 ovarian 90.7% | SK-OV-3 ovarian 98.7% | IGROV1 ovarian 94.5% | OVCAR-3 ovarian 102% | HS 578T breast 95.9% | NCI/ADR-RES ovarian 92.7% | T-47D breast 90.7% | BT-549 breast 93.3% | MDA-MB-435 melanoma 92.2% | SW-620 colon 96.9% | MCF7 breast 91.6% | HCC-2998 colon 98.6% | KM12 colon 97.7%

N#Cc1c(N)nnn1Cc1cc(=O)oc2ccc(O)cc12
inactive: SR leukemia 95.3% | RPMI-8226 leukemia 94.1% | OVCAR-8 ovarian 100% | OVCAR-5 ovarian 106% | OVCAR-4 ovarian 110% | SK-OV-3 ovarian 112% | IGROV1 ovarian 112% | OVCAR-3 ovarian 113% | HS 578T breast 99% | NCI/ADR-RES ovarian 111% | T-47D breast 98% | BT-549 breast 111% | MDA-MB-435 melanoma 105% | SW-620 colon 104% | MCF7 breast 96.8% | HCT-116 colon 89.3% | KM12 colon 107%

O=C(Cc1ccc(F)cc1)c1ccccc1
inactive: SR leukemia 100% | RPMI-8226 leukemia 95.9% | OVCAR-8 ovarian 104% | OVCAR-5 ovarian 122% | OVCAR-4 ovarian 109% | SK-OV-3 ovarian 108% | IGROV1 ovarian 107% | OVCAR-3 ovarian 129% | HS 578T breast 94% | NCI/ADR-RES ovarian 108% | T-47D breast 112% | BT-549 breast 97.2% | MDA-MB-435 melanoma 106% | SW-620 colon 110% | MCF7 breast 103% | HCC-2998 colon 106% | KM12 colon 111%

N=C(N)SCc1c2ccccc2c(CSC(=N)N)c2ccccc12
inactive: RPMI-8226 leukemia 46% | OVCAR-8 ovarian 60.7% | OVCAR-5 ovarian 102% | OVCAR-4 ovarian 80.6% | SK-OV-3 ovarian 81.4% | IGROV1 ovarian 80.6% | OVCAR-3 ovarian 93.5% | HS 578T breast 85.5% | NCI/ADR-RES ovarian 103% | T-47D breast 71.5% | BT-549 breast 102% | MDA-MB-435 melanoma 74% | MCF7 breast 38.3% | HCT-116 colon 40.4% | HCC-2998 colon 79.5% | KM12 colon 59.7%
active: SR leukemia -11.1%

COc1ccc(Cl)cc1Nc1nc(C(F)(F)F)ccc1C(=O)N/N=C/c1ccc(N(C)C)cc1
active: SR leukemia 7.32%
inactive: RPMI-8226 leukemia 108% | OVCAR-8 ovarian 99.8% | OVCAR-5 ovarian 79.5% | OVCAR-4 ovarian 87.1% | SK-OV-3 ovarian 11.8% | IGROV1 ovarian 96.4% | OVCAR-3 ovarian 147% | HS 578T breast 101% | NCI/ADR-RES ovarian 90% | T-47D breast 82.7% | BT-549 breast 115% | MDA-MB-435 melanoma 121% | SW-620 colon 109% | MCF7 breast 218% | HCC-2998 colon 68.3% | KM12 colon 103%
